Measured values as given in PubChem BioAssay (EPA / NIEHS).
Inconclusive results are not listed. Some structures have more than one record in an assay (separate samples or runs), and their calls can disagree. Activity calls are given as the source filed them. The calls were made as follows, unless noted: active = hit-call score of the fitted dose curve at least 0.9, where 1 is the maximum; inactive = score below 0.9.

What was measured:
[1] = biological target: human Vitamin D Receptor (VDR), VDR (gene 7421) (UniProt P11473); assay: ATG_VDR_TRANS: Attagene TRANS-FACTORIAL HepG2 Assay for human Vitamin D Receptor (VDR) (AID 2283022; active = hit-call score of the fitted dose curve at least 0.9, where 1 is the maximum)
Procedure, shortened: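 HepG2 cells were transiently transfected with GAL4-UAS reporter units and a chimeric VDR-Gal4 construct, then dosed for 24 hours. Reporter mRNA was quantified by RT-PCR, fluorescent labeling, HpaI digestion and capillary electrophoresis; gain of signal analysed vs DMSO.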

[2] = BSK_3C_SRB: Viability Assessment in the BioMAP Diversity Plus: 3C Assay (AID 2283023); settings: primary human endothelial cells (HUVEC);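 also: fitted both ways against DMSO so a hit may be signal rise or drop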
Procedure, shortened: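 Human umbilical vein endothelial cells in the 3C system, treated 24 h. Total protein measured by 0.1% sulforhodamine B staining after 10% TCA fixation, read at 560 nm; bidirectional fit versus DMSO.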

[3] = read-out: Matrix Metallopeptidase 1 (MMP1), MMP1 (gene 4312); assay: BSK_BE3C_MMP1: BioMAP Diversity Plus: BE3C Assay for Matrix Metallopeptidase 1 (MMP1) Biomarker Activity (AID 2283024); settings: primary human bronchial epithelial cells; actives raise or lower the signal
Procedure, shortened: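 Human primary bronchial epithelial cells (BE3C system) dosed for 24 h; MMP-1 quantified by ELISA. Bidirectional fit against DMSO; cytotoxicity tracked in parallel cultures by SRB total-protein staining.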

[4] = BSK_3C_Vis: BioMAP Diversity Plus: 3C Assay for Morphology Visualization (AID 2283025); settings: primary human endothelial cells (HUVEC);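 also: fitted both ways so gain or loss versus DMSO counts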;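 as to AC50: light microscopy image of cell morphology used as background control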
Procedure, shortened: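 Human umbilical vein endothelial cell morphology was inspected by light microscopy 24 h after chemical dosing; scored bidirectionally relative to DMSO.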

[5] = read-out: Pselectin, SELP (gene 6403); assay: BSK_4H_Pselectin: BioMAP Diversity Plus: 4H Assay for Pselectin Biomarker Activity (AID 2283026); settings: primary human endothelial cells (HUVEC); actives raise or lower the signal
Procedure, shortened: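 Primary human umbilical vein endothelial cells were treated 24 h, and cell-surface P-selectin was then quantified by ELISA. Bidirectional fit versus DMSO; cytotoxicity checked in parallel cultures by SRB total-protein staining.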

[6] = BSK_4H_SRB: Viability Assessment in the BioMAP Diversity Plus: 4H Assay (AID 2283027); settings: primary human endothelial cells (HUVEC);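 also: cells exposed to compound for 24 h before staining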;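 as to AC50: curves fitted both ways versus DMSO so AC50 may be loss or gain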
Procedure, shortened: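 Human umbilical vein endothelial cells, 24 h after chemical dosing; total protein measured by 0.1% sulforhodamine B staining after 10% TCA fixation, read at 560 nm. Bidirectional fitting against DMSO.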

[7] = read-out: Thrombomodulin, THBD (gene 7056); assay: BSK_3C_Thrombomodulin: BioMAP Diversity Plus: 3C Assay for Thrombomodulin Biomarker Activity (AID 2283029); settings: primary human endothelial cells (HUVEC); actives raise or lower the signal
Procedure, shortened: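 Human umbilical vein endothelial cells were exposed to chemicals for 24 h; cell-surface thrombomodulin quantified by ELISA, with bidirectional fitting against DMSO baseline.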

[8] = read-out: Urokinase-type plasminogen activator receptor (uPAR), PLAUR (gene 5329); assay: BSK_4H_uPAR: BioMAP Diversity Plus: 4H Assay for Urokinase-type plasminogen activator receptor (uPAR) Biomarker Activity (AID 2283030); settings: primary human endothelial cells (HUVEC); actives raise or lower the signal
Procedure, shortened: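 Human umbilical vein endothelial cells in the 4H system, 24 h after chemical dosing. Cell-surface uPAR measured by ELISA, fitted in both directions versus DMSO; cytotoxicity checked by SRB total protein in parallel cultures.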

[9] = read-out: Vascular endothelial growth factor receptor 2 (Homo sapiens) (UniProt P35968); assay: BSK_4H_VEGFRII: BioMAP Diversity Plus: 4H Assay for Vascular endothelial growth factor receptor 2 (VEGFR2) Biomarker Activity (AID 2283031); settings: primary human endothelial cells (HUVEC); actives raise or lower the signal;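 as to AC50: cell-surface VEGFR2 protein level quantified by ELISA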
Procedure, shortened: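 Primary human umbilical vein endothelial cells (4H system), 24 h exposure; cell-surface VEGFR2 measured by ELISA. Bidirectional fitting versus DMSO; cytotoxicity checked in parallel by SRB total-protein staining.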

[10] = BSK_BE3C_SRB: Viability Assessment in the BioMAP Diversity Plus: BE3C Assay (AID 2283028); settings: primary human bronchial epithelial cells
Procedure, shortened: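 Human bronchial epithelial primary cells in confluent culture, 24 h after chemical dosing; total protein by 0.1% SRB staining after 10% TCA fixation, read at 560 nm. Bidirectional fitting versus DMSO baseline.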

Measured: AC50

Sequence of human Vitamin D Receptor (VDR), VDR (gene 7421) (P11473 whole entry, looked up, the tested form may be a part): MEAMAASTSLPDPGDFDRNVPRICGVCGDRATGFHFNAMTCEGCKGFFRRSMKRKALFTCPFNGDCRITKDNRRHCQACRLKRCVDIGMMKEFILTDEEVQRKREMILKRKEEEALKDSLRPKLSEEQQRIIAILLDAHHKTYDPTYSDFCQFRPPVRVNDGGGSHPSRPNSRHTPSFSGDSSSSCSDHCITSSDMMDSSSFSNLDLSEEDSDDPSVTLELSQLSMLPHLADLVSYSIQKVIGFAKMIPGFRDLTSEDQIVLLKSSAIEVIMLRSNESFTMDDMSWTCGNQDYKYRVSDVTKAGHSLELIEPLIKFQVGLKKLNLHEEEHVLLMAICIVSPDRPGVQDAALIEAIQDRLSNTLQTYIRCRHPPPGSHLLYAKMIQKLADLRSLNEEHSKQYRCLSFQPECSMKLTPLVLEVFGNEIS

Nc1ccc(N)cc1
active: [4] 19.9 µM
inactive: [1] | [2] | [3] | [5] | [6] | [7] | [8] | [9]

C#CCOC(=O)/C=C(C)/C=C/CC(C)CCCC(C)C (stereo not drawn)
active: [2] 32.1 µM | [4] 39.8 µM | [5] 20 µM | [6] 33.2 µM | [9] 31.5 µM
inactive: [1] | [3] | [7] | [8]

Cc1c([N+](=O)[O-])c(C)c([N+](=O)[O-])c(C(C)(C)C)c1[N+](=O)[O-]
inactive: [5] | [6] | [7] | [8] | [9]
active: [2] 20 µM | [3] 7.08 µM | [4] 37.4 µM

c1ccc(-c2cccc(-c3ccccc3)c2)cc1
inactive: [7] | [8]
active: [2] 10.7 µM | [3] 0.136 µM | [4] 13 µM | [5] 12.4 µM | [6] 20 µM | [9] 11 µM

Oc1c(Br)cc(Br)cc1Br
inactive: [3] | [4] | [7] | [8]
active: [2] 35.5 µM | [6] 29.5 µM | [9] 27.3 µM

CCOP(=O)(OCC)SCCSCC
inactive: [2] | [3] | [4] | [5] | [6] | [7] | [8] | [9]

CCOP(=O)(OCC)OC(=CCl)c1ccc(Cl)cc1Cl
active: [2] 29 µM | [4] 37.4 µM | [5] 35.3 µM | [6] 29.3 µM | [8] 30.8 µM | [9] 28.7 µM
inactive: [3] | [7]

OCCCCO
inactive: [2] | [3] | [5] | [6] | [10] | [7] | [8]

O=C(O)COc1cc(Cl)c(Cl)cc1Cl
inactive: [2] | [3] | [4] | [5] | [6] | [10] | [7] | [8] | [9]

Cc1cc(Cl)ccc1OC(C)C(=O)O (stereo not drawn)
inactive: [2] | [3] | [4] | [5] | [6] | [10] | [7] | [8] | [9]

COCC(=O)N(c1c(C)cccc1C)[C@H](C)C(=O)OC
inactive: [2] | [3] | [4] | [5] | [6] | [8] | [9]

O=C(Cc1ccccc1)OCCc1ccccc1
active: [5] 2.34 µM
inactive: [1] | [2] | [3] | [5] | [6] | [7] | [8] | [9]
